From PubChem BioAssay
The list is not random: actives were taken first. Their share in the collection is about 8.9%.
ALDH1A1 block: ALDH1A1 (human) enzyme inhibition; P00352; Purified ALDH1A1, NADH fluorescence, propionaldehyde substrate; Potency, µM (doses to about 75.3 µM), inactives show at the highest dose activity, negative = inhibition, usual class: inhibitors; actives 7.3% (n = 220,000); AID 1030; active = well fitted inhibition curve with a large enough effect, not every such curve was filed as active; inconclusive = small, poorly fitted or top-dose-only effect, or another doubt; inactive = no such curve, though single readings can be large or run the other way;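 also: potency is read from the fitted curve at half-maximal effect; plate controls were no enzyme wells and a reference inhibitor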
IMPase Li cell: IMPase inhibition in cells with lithium potentiation; CHO-M1 cells, IP1 TR-FRET (IP-One), carbachol + lithium; Potency, µM (doses to about 59.4 µM), for inactives: top-dose activity, negative = IMPase inhibition, most hits filed as inhibitors; actives 0.35% (n = 210,000);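 also: IP1 builds up when IMPase is blocked and the TR-FRET signal falls; potency is read from the fitted curve at half-maximal effect; plate controls were basal vehicle for no effect and high inhibitor control for full effect; nearly all actives have a fitted effect of over 50% in size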
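Test compounds were applied to CHO-M1 cells previously cultured for 16–30 h at 2000 per well. A small lithium amount accompanied them; after 30 min at 37C, IP1 was quantified by TR-FRET.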
NPSR antagonist: blocks cAMP signaling of the human neuropeptide S receptor; actives 1% (n = 220,000); Potency, µM (top dose mostly 38.3 µM), without a hit: top-dose activity change, negative = inhibition, actives largely listed as inhibitors; AID 1461; CHO-NPSR cells, cAMP TR-FRET, antagonist mode; also: potency is read from the fitted curve at half-maximal effect; nearly all actives have a fitted effect of over 50% in size
IMPase cell inh: cell-permeable inhibitors of inositol monophosphatase (IMPase); P97697; CHO-M1 cells, IP1 accumulation, HTRF TR-FRET ratio; inhibition (IP1 accumulation), % at 46.1 µM; 120,000 tested, under 10 active; AID 901; active = well fitted curve in the direction sought with a large enough effect in the signal ratio, not every such curve was filed as active; inconclusive = small, poorly fitted or top-dose-only effect, or a change in a side signal; inactive = no such curve, though single readings can be large or run the other way; the % refers to the signal ratio;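 also: cells stimulated with carbachol in lithium chloride buffer; plate controls were DMSO basal wells for no effect and reference inhibitor wells for full effect; higher means more IMPase inhibition seen as more IP1 and lower FRET ratio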
Target sequence (P97697 whole entry, looked up): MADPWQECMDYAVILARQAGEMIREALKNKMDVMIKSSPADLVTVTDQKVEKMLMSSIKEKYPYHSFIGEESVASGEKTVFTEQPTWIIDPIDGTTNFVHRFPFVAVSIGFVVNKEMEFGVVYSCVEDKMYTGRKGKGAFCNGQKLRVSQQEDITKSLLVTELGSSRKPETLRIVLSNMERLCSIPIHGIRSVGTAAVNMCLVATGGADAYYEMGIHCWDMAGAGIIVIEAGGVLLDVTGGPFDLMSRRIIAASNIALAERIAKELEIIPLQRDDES
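CHO-M1 cells (CHO stably expressing M1 receptor), compound up to 46 uM final, stimulated with carbachol (50 uM as added) in buffer with 50mM LiCl, pH 7.4, 30 min at 37C. Cytosolic IP1 read by TR-FRET; AC50 from Hill fits.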
HPGD inh: inhibitors of human 15-hydroxyprostaglandin dehydrogenase (HPGD) | actives 4.3% (n = 150,000) | purified HPGD, NADH fluorescence kinetic, PGE2 substrate | Potency, µM, without a hit: at the top dose activity change, negative = inhibition, most hits filed as inhibitors; active = well fitted inhibition curve with a large enough effect, not every such curve was filed as active; inconclusive = small, poorly fitted or top-dose-only effect, or another doubt; inactive = no such curve, though single readings can be large or run the other way; also: potency is read from the fitted curve at half-maximal effect
Target sequence (P15428 whole entry, looked up): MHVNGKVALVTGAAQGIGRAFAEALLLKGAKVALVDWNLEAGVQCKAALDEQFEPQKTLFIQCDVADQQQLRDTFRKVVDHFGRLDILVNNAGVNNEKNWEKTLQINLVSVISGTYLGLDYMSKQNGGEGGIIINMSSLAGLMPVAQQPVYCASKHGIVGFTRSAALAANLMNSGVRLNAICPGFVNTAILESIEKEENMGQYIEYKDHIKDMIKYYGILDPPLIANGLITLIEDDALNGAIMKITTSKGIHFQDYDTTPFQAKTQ
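20 nM HPGD preincubated 15 min at room temperature with compound in 50 mM Tris-HCl pH 8, 0.01% Tween 20. Started with 1 mM NAD+ and 30 uM prostaglandin E2; NADH fluorescence (360/450 nm) read 5 times over 30-s intervals, last minus first.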
12-hLO inh: inhibitors of human 12-lipoxygenase (ALOX12); P18054; purified 12-hLO, xylenol orange hydroperoxide absorbance; Potency, µM (doses to about 57.1 µM), without a hit: at the top dose activity change, negative = inhibition, hits mostly inhibitors; actives 0.12% (n = 150,000); AID 1452; also: potency is read from the fitted curve at half-maximal effect; nearly all actives have a fitted effect of over 55% in size
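Hydroperoxide output read as Fe(III)-xylenol orange absorbance, 573-to-405 nm ratio, after 30 min reaction with 40 uM arachidonic acid. Enzyme: 150 nM purified human 12hLO, 15 min compound preincubation; 25 mM Hepes pH 7.0, room temperature.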
Numbers without * were called inactive; u = inconclusive; x = no result shown; [ ] = another dose, or the depositor's remark. Unless noted, calls follow the shape of the dose curve; as a rule, active = well fitted curve in the direction sought with a large enough effect; inconclusive = small, poorly fitted or top-dose-only effect, or another doubt; inactive = no such curve, though single readings can be large; an effect the other way counts as inactive or inconclusive. Unless noted, % is scaled to controls: 0 for no effect and ±100 for the full control effect.

SMILES | ALDH1A1 block | IMPase Li cell | NPSR antagonist | IMPase cell inh | HPGD inh | 12-hLO inh
CCN1C(=O)C(CC(=O)Nc2c(C)cccc2C)SC1=Nc1ccc(S(N)(=O)=O)cc1 (centres undefined) | u | 10% | -7% | 6 | -6% | 0%
COc1ccc(S(=O)(=O)NCC2CCCN(C(=O)c3cccnc3)C2)cc1 (centres undefined) | u | 0% | -5% | x | x | x
Cc1ccc(S(=O)(=O)N/N=C/c2ccc(OCC(=O)Nc3ccccc3Cl)cc2)cc1 | -14% | 9%[38.3 µM] | -28%[46.1 µM] | -1 | 14µM* | -16%
COc1ccc(CN2C(=O)C(O)(CC(=O)c3ccc4c(c3)OCO4)c3ccccc32)cc1OC (centres undefined) | 4.5µM* | 14%[38.3 µM] | -7%[46.1 µM] | 1 | -6% | -9%
Cc1cc(-c2nnc(SCC(=O)Nc3ccccc3C(F)(F)F)o2)c(C)n1-c1ccccc1 | 11µM* | 22%[38.3 µM] | -4%[46.1 µM] | -5 | -15% | 0%
O=C(/C(=C/O)N=Nc1ccccc1)c1ccc(Cl)cc1 | u | 25% | u | x | x | x
CCS(=O)(=O)c1nc(S(=O)(=O)c2ccc(Cl)cc2)c(NCCOC)s1 | 4.5µM* | -5% | 0% | x | x | x
CCCCCCN1N=C(C)C(C(=O)c2ccc(Cl)cc2)C1=O (centres undefined) | u | -22%[38.3 µM] | -15%[46.1 µM] | 2 | -4% | -25%
CCCCCn1c(CN2CCN(Cc3ccccc3)CC2)nc2c1c(=O)[nH]c(=O)n2C | 3% | 0%[38.3 µM] | -10%[46.1 µM] | 1 | -5% | -7%
O=C(NCc1cccs1)C1CC1 | -4% | -5% | 11% | x | x | x
Cc1oc(=O)c(NC(=O)c2ccc(Cl)cc2)cc1C(=O)c1ccccc1 | 3.5µM* | 22%[38.3 µM] | u | 4 | 32µM* | u
CCOC(=O)CC(C)(C)/C(C)=N/Nc1ccc([N+](=O)[O-])cc1[N+](=O)[O-] | -6% | 15% | -35% | x | -17% | 1%
COc1ccc(CCNC(=O)CCNS(=O)(=O)c2cccc3nonc23)cc1OC | u | 45%[38.3 µM] | -5%[46.1 µM] | 6 | -10% | 5%
Cc1ccc(O)c(-c2cc(-c3cccc(F)c3)n[nH]2)c1 | -5% | 24%[38.3 µM] | u | -1 | 16µM* | -25%
O=c1[nH]c(-[n+]2ccccc2)c(/C=N/NC([S-])=Nc2ccccc2)s1 | 20µM* | x | 15% | x | x | x
COc1ccc(O)c(N)c1 | 25µM* | 10% | -8% | x | x | x
COc1ccc(C2N(c3ccccn3)C(=O)C3CCCN32)c(OC)c1 (centres undefined) | -11% | -3%[38.3 µM] | 1%[46.1 µM] | -1 | -5% | 0%
C/C(=N\NC(=S)Nc1ccccc1C)c1ccc(O)cc1 | 20µM* | 4% | -23% | x | x | x
CCC(=O)NC(=S)NNC(=O)c1ccccc1[N+](=O)[O-] | 10µM* | 1% | 11% | x | x | x
Cc1ccc(NC(=O)CN2CCN(CCN=CC3=C(O)CC(C)(C)CC3=O)CC2)cc1 | -14% | -8%[38.3 µM] | -4%[46.1 µM] | 7 | -3% | 1%
CCC(Sc1nc2ccccc2o1)C(=O)Nc1nnc(C)s1 (centres undefined) | 2% | 5% | 6% | x | -1% | 0%
CCn1c(SCC(=O)NCc2ccccc2)nc2ccccc2c1=O | 5% | 6%[38.3 µM] | -27%[46.1 µM] | -7 | -9% | -5%
CC(C)CN1C(=O)c2ccc(C(=O)Nc3ccccn3)cc2C1=O | 1.1µM* | -9%[38.3 µM] | -6%[46.1 µM] | -2 | -9% | -9%
COc1ccc(CN(C(=O)c2cnccn2)C(C(=O)Nc2ccc(F)cc2)c2ccccc2)cc1 (centres undefined) | 10µM* | 10% | -15%[46.1 µM] | 4[0.0738 µM] | -9% | 2%
O=C(CC(c1ccccc1)c1ccco1)N1CCCCC1 (centres undefined) | -5% | 19% | 0% | x | x | x
SMILES | ALDH1A1 block | IMPase Li cell | NPSR antagonist | IMPase cell inh | HPGD inh | 12-hLO inh
O=C(COc1ccccc1-c1ccccc1)NCc1ccco1 | 7.1µM* | 45% | -28% | x | x | x
Cc1ccccc1OCCc1c(C)[nH]c(=S)[nH]c1=O | 20µM* | 6% | 31% | x | x | x
O=C(NCCCCc1ccccc1)c1ccc(Br)o1 | -2% | 9% | -12% | 16 | 14µM* | 4%
CC(=O)C1C(=O)c2c(cccc2[N+](=O)[O-])C1=Nc1ccc(S(N)(=O)=O)cc1 (centres undefined) | 22µM* | 3% | 28% | x | x | x
COc1ccc(CNC(=O)CSc2nnnn2Cc2ccccc2)cc1 | u | -5%[38.3 µM] | -11%[46.1 µM] | u | -3% | -6%
CN(c1cccc(Cl)c1)S(=O)(=O)c1cccc(C(=O)Nc2ccc3c(c2)CCC3)c1 | 11µM* | 10% | -30% | x | -20% | -3%
COc1ccccc1NC(=S)NC(=O)C(C)(C)C | -1% | x | 1%[46.1 µM] | -4 | x | 13µM*
